{"source": "PubChem BioAssay (NCI)", "note": "Values joined by “and” are separate entries in the source; they are usually repeats but may differ in a detail not shown here. Equal values may be shown once. Compounds without any hit were thinned out: in the full panel of roughly 83,000, 20% have a hit.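 Cells were grown in 96-well plates and exposed to the test compound at a single concentration for 48 hours; results are reported as percent growth, with values below 10 considered active.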 Active and inactive are the calls of the source."}
{"system": "HL-60(TB) leukemia", "assay": "NCI-60 one-dose screen, 48 h (100 = growth as untreated, 0 = no growth, -100 = all killed)", "conditions": "10 µM unless noted"}
{"smiles": "O=c1[nH]c2ccccc2cc1CSc1cccc(Nc2nccc(-c3ccc4ccccc4c3)n2)c1", "growth": "93.5% (inactive)"}
{"smiles": "COc1ccc(NC(=O)NN2C(=O)c3ccccc3N(C)C2c2ccc(OC)cc2)cc1", "note": "(stereo not given)", "growth": "101% (inactive)"}
{"smiles": "CSc1ccccc1NC(=O)c1ccc2nnn(/C(C#N)=C/c3ccccn3)c2c1", "growth": "-31.5% (active)"}
{"smiles": "CCCCCCCCCCCCCCCCCCCC(=O)NCCc1c[nH]c2ccc(OC(=O)NOCCOCCOCCOCCOCCOCCOCCOCCOCCOCCOCCOCCOCCOCCOCCOCCOCCOCCOCCOCCOCCOCCOC)cc12", "growth": "-38.2% (active)"}
{"smiles": "COc1ccc2[nH]c(O)c(N=Nc3nc(-c4ccc(Br)cc4)cs3)c2c1", "growth": "73.5% (inactive)"}
{"smiles": "COc1ccc2c(c1)C(Sc1ccc(Cl)cc1)c1c(nc(N)c(C#N)c1N)O2", "note": "(stereo not given)", "growth": "44.8% (inactive)"}
{"smiles": "COc1ccc2[nH]c(=O)cc(-n3ncc(C(=O)/C=C/c4cc(OC)c(OC)c(OC)c4)c3C)c2c1", "growth": "-33.4% (active)"}
{"smiles": "CC(C)CSc1nc(NCCc2c[nH]c3ccccc23)c(C#N)c(-c2ccc(Cl)cc2)n1", "growth": "47.5% (inactive)"}
{"smiles": "C[C@@H](Nc1c(C#N)cnc2ccc(-c3cnc4[nH]ncc4c3)cc12)c1ccccc1", "growth": "35.2% (inactive)"}
{"smiles": "NC1(c2ccc(-c3ccc4ncnc(NCc5ccccc5)c4c3)cn2)COC1", "growth": "113% (inactive) and 106% (inactive)"}
{"smiles": "CC1(c2ccccc2)NC(=O)N(CC(=O)Nc2ccc(C(=O)/C=C/c3ccc(Br)cc3)cc2)C1=O", "note": "(stereo not given)", "growth": "20.8% (inactive)"}
{"smiles": "CN(C)c1ccc(/C=C/c2nc3ccccc3c(=O)n2CC(=O)Nc2ccc(Cl)cc2)cc1", "growth": "95% (inactive)"}
{"smiles": "CCCCCCCCCCCCCCCCCCCC(=O)NCCc1c[nH]c2ccc(OC(=O)CCCC(=O)OCCOOCCOOCCOOCCOOCCOOCCOOCCOOCCOOCCOOCCOOCCOOCCOC)cc12", "growth": "-29.3% (active)"}
{"smiles": "CN1CCN(CCS(=O)(=O)Nc2cc(-c3ccc4ncnc(Nc5ccc(F)c(Cl)c5)c4c3)cnc2Cl)CC1", "growth": "19.2% (inactive)"}
{"smiles": "COc1c(F)ccc(C(=O)Nc2ccc3nc(NC(=O)C4CCCN(S(=O)(=O)c5cccc(Br)c5)C4)sc3c2)c1F", "note": "(stereo not given)", "growth": "80.6% (inactive)"}
{"smiles": "O=C(CNc1nc(-c2ccccc2)cs1)Nc1cccc(Cl)c1", "growth": "-2.63% (active)"}
{"smiles": "CC(=O)Nc1cccc(-n2c(COc3ccc(I)cc3)nc3ccccc32)c1", "growth": "116% (inactive) and 92.8% (inactive)"}
{"smiles": "CN1CCN(c2ccc(C(=O)/C=C/c3ccc(C#N)cc3)cc2)CC1", "growth": "65.1% (inactive)"}
{"smiles": "O=C1Nc2cc(Cl)ccc2/C1=C/c1cccc(OCc2ccc(Br)cc2F)c1", "growth": "-57.8% (active)"}
{"smiles": "O/N=C(\\CSc1nnc(-c2c[nH]c3ccccc23)n1-c1ccccc1)c1ccc(Cl)cc1", "growth": "-25.9% (active)"}
{"smiles": "COc1ccc(C(=O)/C=C/c2ccc3c(c2)OCCO3)cc1S(N)(=O)=O", "growth": "95.1% (inactive)"}
{"smiles": "c1n[nH]cc1-c1nc2ccc3[nH]ncc3c2c2c1CC1(CC2)COC1", "growth": "29.1% (inactive)"}
{"smiles": "Cc1ccc(C2CC(c3ccc(S(=O)(=O)NCCNc4nc(N(C)C)nc(N5CCOCC5)n4)cc3)=Nc3c(N)nc(N)nc3N2)cc1", "note": "(stereo not given)", "growth": "35.8% (inactive)"}
{"smiles": "CCCCOc1ccc(Nc2nc3ccccc3nc2Nc2ccc(OCCCC)cc2)cc1", "growth": "79.7% (inactive)"}
{"smiles": "COc1cc(/C=N/NC(=O)c2ccc(OCc3nc4ccc(Cl)cc4[nH]3)cc2)cc(OC)c1OC", "growth": "28.2% (inactive)"}
{"smiles": "CCN1C(=O)N(CC)C2NNC(Sc3c(C(=O)O)c4ccccc4n(CC(C)C)c3=O)=NC21", "note": "(stereo not given)", "growth": "-53.3% (active)"}
{"smiles": "Nc1cc(-c2cccc(C(=O)NCc3ccc4c(c3)OCO4)c2)ccn1", "growth": "98.1% (inactive)"}
{"smiles": "Nc1ccc(-c2ccc3ncnc(N4CCc5cc(F)c(Cl)cc54)c3c2)cn1", "growth": "22.8% (inactive)"}
{"smiles": "CC(=O)Oc1ccccc1C(=O)Oc1ccc(C(=O)/C=C/c2ccncc2)cc1", "growth": "3.04% (active)"}
{"smiles": "C#CCN(C)CCCOc1ccc(N(C)C(=O)c2cc(C(C)C)c(O)cc2O)cc1Cl", "growth": "-40.7% (active)"}
{"smiles": "O=C1Nc2ccccc2/C1=C\\c1ccc(OCC(=O)c2ccc(Br)cc2)cc1", "growth": "40.4% (inactive)"}
{"smiles": "Cc1cccc(NCC(=O)N2CCN(c3ncnc4c3cnn4-c3ccccc3)CC2)c1", "growth": "60.2% (inactive)"}
{"smiles": "O=C(Cn1c(/C=C/c2ccccc2)nc2ccccc2c1=O)Nc1ccc(Cl)cc1", "growth": "99.2% (inactive)"}
{"smiles": "Nc1nc(-c2ccccc2)cs1", "growth": "18.9% (inactive)"}
{"smiles": "COc1ccc2nc(Cl)c(-c3cc(-c4ccccc4)nc(N)n3)cc2c1", "growth": "-37.5% (active)"}
